Article PMC7862700, “An all-to-all approach to the identification of sequence-specific readers for epigenetic DNA modifications on cytosine”

Key:
Assay in all cases: DAPPL (digital affinity profiling via proximity ligation, sequencing); 10 mM Tris-HCl pH 7.5, 50 mM NaCl, 1 mM DTT, 4% glycerol, room temperature, 30 min; GST-TFs on glutathione beads, 16-mer random dsDNA library, 0.1% formaldehyde crosslink after washing; high values mean tight binding
Details in all cases: protein: recombinant; tags: N-terminal GST; dsDNA, one strand shown
FLI1 = molecular target: T1, FLI1 (Homo sapiens, UniProt Q01543 1-452)
T1 sequence: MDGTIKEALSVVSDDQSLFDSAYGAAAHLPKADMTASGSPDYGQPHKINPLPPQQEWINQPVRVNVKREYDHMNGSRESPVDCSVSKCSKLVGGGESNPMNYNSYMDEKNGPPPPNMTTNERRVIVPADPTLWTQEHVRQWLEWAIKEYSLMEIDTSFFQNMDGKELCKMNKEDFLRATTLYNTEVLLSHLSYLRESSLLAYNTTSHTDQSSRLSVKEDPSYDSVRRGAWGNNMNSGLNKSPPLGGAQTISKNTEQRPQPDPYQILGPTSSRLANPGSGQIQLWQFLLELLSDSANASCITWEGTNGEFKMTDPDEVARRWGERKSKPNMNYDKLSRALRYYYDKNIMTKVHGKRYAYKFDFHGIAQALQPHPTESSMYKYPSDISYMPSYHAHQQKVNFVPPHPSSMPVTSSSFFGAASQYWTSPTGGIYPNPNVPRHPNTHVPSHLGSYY
Procedure, shortened: (§1)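 Human transcription factors carrying a GST fusion were produced in yeast, bound to glutathione beads, tagged with DNA barcodes and pooled together with a tag-only sample. Each pool was held with 200 nmole of a random double-stranded 16-mer DNA library in Tris/NaCl/DTT/glycerol buffer for 30 min at room temperature, then washed, crosslinked in 0.1% formaldehyde, proximity-ligated with BsaI/T4 ligase (1 h, 37 °C), PCR-amplified and sequenced on an Illumina NextSeq500. Binding signal is the read frequency of each hexamer for a given factor divided by its frequency in the tag-only sample.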

ELK1 = molecular target: T2, ELK1 (Homo sapiens, UniProt P19419 1-428)
T2 sequence: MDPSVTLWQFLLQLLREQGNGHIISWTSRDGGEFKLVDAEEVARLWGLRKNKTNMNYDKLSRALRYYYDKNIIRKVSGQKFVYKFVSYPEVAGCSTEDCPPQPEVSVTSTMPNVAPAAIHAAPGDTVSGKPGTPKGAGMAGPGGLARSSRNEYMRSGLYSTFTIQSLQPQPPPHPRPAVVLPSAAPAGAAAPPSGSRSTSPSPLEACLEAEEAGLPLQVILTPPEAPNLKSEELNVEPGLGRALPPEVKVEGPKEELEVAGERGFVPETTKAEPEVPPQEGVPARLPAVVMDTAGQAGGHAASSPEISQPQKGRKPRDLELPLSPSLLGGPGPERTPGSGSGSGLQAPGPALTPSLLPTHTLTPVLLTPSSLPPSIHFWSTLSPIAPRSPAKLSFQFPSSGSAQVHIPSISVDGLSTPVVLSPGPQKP
Procedure, shortened: as §1

GABPA = molecular target: T3, GABPA (Homo sapiens, UniProt Q06546 1-454)
T3 sequence: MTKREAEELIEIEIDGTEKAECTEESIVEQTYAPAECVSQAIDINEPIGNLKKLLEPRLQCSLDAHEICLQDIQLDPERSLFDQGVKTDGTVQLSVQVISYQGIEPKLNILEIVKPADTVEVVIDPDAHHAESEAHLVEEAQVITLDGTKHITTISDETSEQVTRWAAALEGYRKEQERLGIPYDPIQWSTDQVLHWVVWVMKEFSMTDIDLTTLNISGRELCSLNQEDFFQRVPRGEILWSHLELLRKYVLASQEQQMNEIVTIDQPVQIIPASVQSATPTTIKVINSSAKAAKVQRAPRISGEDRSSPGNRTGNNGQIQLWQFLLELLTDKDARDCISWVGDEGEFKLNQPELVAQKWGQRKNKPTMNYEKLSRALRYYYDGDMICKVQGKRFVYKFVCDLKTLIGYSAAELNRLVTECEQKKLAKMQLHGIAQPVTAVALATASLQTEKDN
Procedure, shortened: as §1

ERG = molecular target: T4, ERG (Homo sapiens, UniProt P11308 1-479)
T4 sequence: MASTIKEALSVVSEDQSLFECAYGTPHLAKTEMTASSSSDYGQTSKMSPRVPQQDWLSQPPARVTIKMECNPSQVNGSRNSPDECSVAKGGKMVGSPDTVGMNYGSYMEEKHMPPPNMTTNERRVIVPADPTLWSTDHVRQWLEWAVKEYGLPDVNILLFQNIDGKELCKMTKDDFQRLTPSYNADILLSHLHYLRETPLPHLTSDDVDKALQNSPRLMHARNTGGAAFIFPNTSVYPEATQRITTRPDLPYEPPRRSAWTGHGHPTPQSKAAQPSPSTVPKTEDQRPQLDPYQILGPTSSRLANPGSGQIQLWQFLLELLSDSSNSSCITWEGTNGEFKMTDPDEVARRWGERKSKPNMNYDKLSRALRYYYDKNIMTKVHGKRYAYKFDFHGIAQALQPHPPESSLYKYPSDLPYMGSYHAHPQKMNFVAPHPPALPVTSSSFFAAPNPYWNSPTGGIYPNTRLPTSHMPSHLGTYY
Procedure, shortened: as §1

ELF1 = ELF1 (Homo sapiens, UniProt P32519 1-619)
Chain of ELF1 (P32519 whole entry): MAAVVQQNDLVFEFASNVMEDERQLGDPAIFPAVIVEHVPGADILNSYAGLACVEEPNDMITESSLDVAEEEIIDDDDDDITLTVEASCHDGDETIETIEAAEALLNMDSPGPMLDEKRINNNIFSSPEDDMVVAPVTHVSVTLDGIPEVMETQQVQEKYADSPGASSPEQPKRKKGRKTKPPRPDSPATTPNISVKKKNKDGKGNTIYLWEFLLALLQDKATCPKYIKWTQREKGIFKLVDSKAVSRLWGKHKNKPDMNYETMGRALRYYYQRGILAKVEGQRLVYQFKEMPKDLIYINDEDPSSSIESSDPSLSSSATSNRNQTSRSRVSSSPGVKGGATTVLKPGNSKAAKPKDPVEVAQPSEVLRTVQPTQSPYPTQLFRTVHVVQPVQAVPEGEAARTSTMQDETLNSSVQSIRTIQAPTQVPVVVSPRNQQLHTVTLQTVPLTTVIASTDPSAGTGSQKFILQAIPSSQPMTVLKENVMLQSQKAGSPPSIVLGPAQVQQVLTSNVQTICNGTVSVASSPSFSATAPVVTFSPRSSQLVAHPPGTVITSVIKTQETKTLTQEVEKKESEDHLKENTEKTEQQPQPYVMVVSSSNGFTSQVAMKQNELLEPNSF
Procedure, shortened: as §1

EHF = molecular target: T5, EHF (Homo sapiens, UniProt Q9NZC4 1-300)
T5 sequence: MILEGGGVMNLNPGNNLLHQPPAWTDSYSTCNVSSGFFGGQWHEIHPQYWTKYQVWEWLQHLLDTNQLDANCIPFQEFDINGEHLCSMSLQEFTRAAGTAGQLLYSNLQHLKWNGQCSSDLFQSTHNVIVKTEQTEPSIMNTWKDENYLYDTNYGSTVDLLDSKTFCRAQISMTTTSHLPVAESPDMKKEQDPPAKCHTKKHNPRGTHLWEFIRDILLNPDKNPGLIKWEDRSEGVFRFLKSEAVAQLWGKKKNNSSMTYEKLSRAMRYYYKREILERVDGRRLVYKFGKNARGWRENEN
Procedure, shortened: as §1

SPI1 = SPI1 (Homo sapiens, UniProt P17947 1-270)
Procedure, shortened: as §1

SPIB = SPIB (Homo sapiens, UniProt Q01892 1-262)
Chain of SPIB (Q01892 whole entry): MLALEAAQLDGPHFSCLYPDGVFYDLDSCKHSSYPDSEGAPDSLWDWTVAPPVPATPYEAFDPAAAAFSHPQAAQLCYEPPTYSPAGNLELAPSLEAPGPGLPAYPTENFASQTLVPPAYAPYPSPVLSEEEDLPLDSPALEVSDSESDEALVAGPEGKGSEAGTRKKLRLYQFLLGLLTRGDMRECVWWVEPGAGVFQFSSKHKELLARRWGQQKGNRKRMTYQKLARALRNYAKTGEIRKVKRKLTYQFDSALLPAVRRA
Procedure, shortened: as §1

ELK3 = molecular target: T6, ELK3 (Homo sapiens, UniProt P41970 1-407)
T6 sequence: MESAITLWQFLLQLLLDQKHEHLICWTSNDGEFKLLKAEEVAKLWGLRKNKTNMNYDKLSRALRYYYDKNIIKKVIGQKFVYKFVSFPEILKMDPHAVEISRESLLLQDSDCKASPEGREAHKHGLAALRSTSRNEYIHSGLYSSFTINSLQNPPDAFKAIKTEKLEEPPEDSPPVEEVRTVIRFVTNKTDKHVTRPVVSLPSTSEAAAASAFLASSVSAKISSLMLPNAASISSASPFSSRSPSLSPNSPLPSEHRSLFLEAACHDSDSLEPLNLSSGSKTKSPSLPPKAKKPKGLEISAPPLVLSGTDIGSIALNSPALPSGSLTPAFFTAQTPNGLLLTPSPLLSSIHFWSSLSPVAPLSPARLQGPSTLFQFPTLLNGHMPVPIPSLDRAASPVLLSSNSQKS
Procedure, shortened: as §1

Sequence	binding signal (FLI1)	binding signal (ELK1)	binding signal (GABPA)	binding signal (ERG)	binding signal (ELF1)	binding signal (EHF)	binding signal (SPI1)	binding signal (SPIB)	binding signal (ELK3)
CTGTAC	1.28 fold enrichment (6-mer frequency, TF over GST control)	1.31 fold enrichment (6-mer frequency, TF over GST control)	1.23 fold enrichment (6-mer frequency, TF over GST control)	1.39 fold enrichment (6-mer frequency, TF over GST control)	1.38 fold enrichment (6-mer frequency, TF over GST control)	1.33 fold enrichment (6-mer frequency, TF over GST control)	1.4 fold enrichment (6-mer frequency, TF over GST control)	1.3 fold enrichment (6-mer frequency, TF over GST control)	1.24 fold enrichment (6-mer frequency, TF over GST control)
CCTCGA	1.33 fold enrichment (6-mer frequency, TF over GST control)	1.26 fold enrichment (6-mer frequency, TF over GST control)	1.31 fold enrichment (6-mer frequency, TF over GST control)	1.3 fold enrichment (6-mer frequency, TF over GST control)	1.27 fold enrichment (6-mer frequency, TF over GST control)	1.37 fold enrichment (6-mer frequency, TF over GST control)	1.26 fold enrichment (6-mer frequency, TF over GST control)	1.25 fold enrichment (6-mer frequency, TF over GST control)	1.18 fold enrichment (6-mer frequency, TF over GST control)
TGGATG	1.33 fold enrichment (6-mer frequency, TF over GST control)	1.37 fold enrichment (6-mer frequency, TF over GST control)	1.47 fold enrichment (6-mer frequency, TF over GST control)	1.32 fold enrichment (6-mer frequency, TF over GST control)	1.48 fold enrichment (6-mer frequency, TF over GST control)	1.5 fold enrichment (6-mer frequency, TF over GST control)	1.37 fold enrichment (6-mer frequency, TF over GST control)	1.64 fold enrichment (6-mer frequency, TF over GST control)	1.49 fold enrichment (6-mer frequency, TF over GST control)
TAAGTT	1.23 fold enrichment (6-mer frequency, TF over GST control)	1.39 fold enrichment (6-mer frequency, TF over GST control)	1.33 fold enrichment (6-mer frequency, TF over GST control)	1.25 fold enrichment (6-mer frequency, TF over GST control)	1.3 fold enrichment (6-mer frequency, TF over GST control)	1.38 fold enrichment (6-mer frequency, TF over GST control)	1.31 fold enrichment (6-mer frequency, TF over GST control)	1.35 fold enrichment (6-mer frequency, TF over GST control)	1.27 fold enrichment (6-mer frequency, TF over GST control)
CCGCCT	1.68 fold enrichment (6-mer frequency, TF over GST control)	1.55 fold enrichment (6-mer frequency, TF over GST control)	1.55 fold enrichment (6-mer frequency, TF over GST control)	1.55 fold enrichment (6-mer frequency, TF over GST control)	1.66 fold enrichment (6-mer frequency, TF over GST control)	1.67 fold enrichment (6-mer frequency, TF over GST control)	1.5 fold enrichment (6-mer frequency, TF over GST control)	1.63 fold enrichment (6-mer frequency, TF over GST control)	1.82 fold enrichment (6-mer frequency, TF over GST control)
TTAGCA	1.21 fold enrichment (6-mer frequency, TF over GST control)	1.19 fold enrichment (6-mer frequency, TF over GST control)	1.16 fold enrichment (6-mer frequency, TF over GST control)	1.3 fold enrichment (6-mer frequency, TF over GST control)	1.18 fold enrichment (6-mer frequency, TF over GST control)	1.21 fold enrichment (6-mer frequency, TF over GST control)	1.15 fold enrichment (6-mer frequency, TF over GST control)	1.15 fold enrichment (6-mer frequency, TF over GST control)	1.17 fold enrichment (6-mer frequency, TF over GST control)
TTTGCC	1.42 fold enrichment (6-mer frequency, TF over GST control)	1.26 fold enrichment (6-mer frequency, TF over GST control)	1.2 fold enrichment (6-mer frequency, TF over GST control)	1.26 fold enrichment (6-mer frequency, TF over GST control)	1.23 fold enrichment (6-mer frequency, TF over GST control)	1.22 fold enrichment (6-mer frequency, TF over GST control)	1.23 fold enrichment (6-mer frequency, TF over GST control)	1.31 fold enrichment (6-mer frequency, TF over GST control)	1.21 fold enrichment (6-mer frequency, TF over GST control)
TTAATT	1.38 fold enrichment (6-mer frequency, TF over GST control)	1.34 fold enrichment (6-mer frequency, TF over GST control)	1.42 fold enrichment (6-mer frequency, TF over GST control)	1.32 fold enrichment (6-mer frequency, TF over GST control)	1.37 fold enrichment (6-mer frequency, TF over GST control)	1.39 fold enrichment (6-mer frequency, TF over GST control)	1.38 fold enrichment (6-mer frequency, TF over GST control)	1.36 fold enrichment (6-mer frequency, TF over GST control)	1.54 fold enrichment (6-mer frequency, TF over GST control)
